Data published in PubChem BioAssay (NCI).
About 83,000 compounds went through this panel and 20% of them were active in at least one assay; those are over-represented in the sample as a whole.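 Percent growth is the endpoint: 0 to 100 indicates growth inhibition (40 means 60% inhibition), 0 means no net growth, and negative values indicate cell death.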 Activity calls are given as the source filed them. The calls were made as follows: active = growth percent below 10; inactive = the rest.

The compounds below were run on HCT-15 colon (assay: NCI-60 one-dose screen, 48 h (100 = growth as untreated, 0 = no growth, -100 = all killed)). Details: 10 µM unless noted.

| SMILES | growth |
| --- | --- |
| CC(c1ccc(-n2cccn2)cc1)c1cnc(N2CCc3ccc(C(N)=O)cc3C2)s1 (stereo not drawn) | 69.3% (inactive) |
| COc1cc2c(cc1OC)-c1ccc3cc4c(cc3c1N(CCCN1CCCCC1)C2)OCO4 | 47.5% (inactive) |
| C[C@@H](C[C@H](CCOCc1cccnc1)c1ccccc1)c1cc2ccccc2o1 | 91.1% (inactive) |
| N#Cc1c(N)n2c(nc1=Nc1ccc([N+](=O)[O-])cc1)sc1cc(Cl)ccc12 | 95.9% (inactive) |
| C=C1C(=O)O[C@H]2[C@H]1CC/C(C(=O)NCCCCCCCCNC(=O)/C1=C/CC[C@@]3(C)O[C@H]3[C@H]3OC(=O)C(=C)[C@@H]3CC1)=C\CC[C@@]1(C)O[C@@H]21 | 107% (inactive) |
| O=C(NCCOCCOCCOCCNC(=O)c1cc2c(o1)C(=O)c1ccccc1C2=O)NC12CC3CC(CC(C3)C1)C2 | -74.7% (active) |
| CCOc1ccc2nc(-c3cccc(OCC(=O)NC(C)C)c3)nc(Nc3ccc(-c4cn[nH]c4)cc3)c2c1 | 30.8% (inactive) |
| CSc1ncc(C)c(Nc2ccc(Cl)cc2)n1 | 99.3% (inactive) |
| O=C1CCC(N2C(=O)c3cccc(NCCCC4CCN(CCNC(=O)c5cc6c(o5)C(=O)c5ccccc5C6=O)CC4)c3C2=O)C(=O)N1 (stereo not drawn) | -80.8% (active) |
| CCOC(=O)C1C(=O)C=C(c2cnccn2)CC1c1ccc(OC)c(OC)c1 (stereo not drawn) | 98.9% (inactive) |
| OC(CBr)c1ccnc2ccccc12 (stereo not drawn) | 103% (inactive) |
| O=C1N(c2ccccc2)C(=S)N[C@]12[C@H](c1ccccc1)C1CCCN1[C@]21C(=O)NC2C=CC(Cl)=C[C@H]21 (stereo partly drawn) | 100% (inactive) |
| CC(C)n1nc(C#Cc2cccc(O)c2)c2c(N)ncnc21 | -11.2% (active) |
| COc1cc2c(=O)n(CCCn3ccnc3)c3c4cc5c(cc4ccc3c2cc1OC)OCO5 | 10.1% (inactive) |
| O=C(/C=C/C12c3ccccc3C(c3ccccc31)C1C(=O)N(c3ccccc3)C(=O)C12)c1ccccc1 (stereo not drawn) | -25.8% (active) |
| O=C(CC12CC3CC(CC(C3)C1)C2)NCCOCCOCCOCCNC(=O)c1cc2c(o1)C(=O)c1ccccc1C2=O | -78.5% (active) |
| O=C1Nc2ccccc2/C1=N/N=C/c1ccc(OC2OC(CO)C(O)C(O)C2O)cc1 (stereo not drawn) | 105% (inactive) |
| CC(=[N-])N1CCC[C@@H](Nc2c3ccccc3nc3ccccc23)C1.[Cl][Pt].[NH-]CCC[NH-] | 48.2% (inactive) |
| O=C1Nc2ccccc2/C1=N/N=C/c1c[nH]c2ccccc12 | 72.2% (inactive) |
| CNC1(C#N)CCN(Cc2ccccc2)CC1 | 104% (inactive) |

| SMILES | growth |
| --- | --- |
| COc1cc2c(cc1OC)-c1ccc3cc4c(cc3c1N(CCCn1ccnc1)C2)OCO4 | 95.7% (inactive) |
| NC(=O)c1c(NC(=O)c2ccccn2)sc2c1CCC(=O)C2 | 13.4% (inactive) |
| NC(N)=N/N=C/c1ccc(Br)cc1 | 23.4% (inactive) |
| CCNCCNc1cc(C2CCCC2)c(C#N)c2nc3ccccc3n12 | 26.8% (inactive) |
| CS(=O)(=O)c1ccc(-c2[nH]c3ccc(F)cc3c2/C=N/O)cc1 | 98.4% (inactive) |
| N=C(N)c1ccc(-c2ccc(-c3ccc(Cl)cc3Cl)o2)cc1 | -74.1% (active) |
| CC(=O)C(C(C)=O)c1nc2sc3cc(Cl)ccc3n2c(=N)c1C#N | 94.2% (inactive) |
| Cc1ccc(/C=C(\C#N)n2nnc3cc(Cl)c(Cl)cc32)cc1 | 11.7% (inactive) |
| O=S(=O)(NCCNc1cc(-c2c(-c3cccc(O)c3)nc3sccn23)ccn1)c1ccc(Br)cc1 | 44.8% (inactive) |
| COc1ccc(/C(C)=N/NS(=O)(=O)c2ccc(C)cc2)cc1OC | 103% (inactive) |
| C=C(Cl)COC(=O)C(C)(C)O | 102% (inactive) |
| CCc1c(C(=O)N[C@@H]2c3cc(Cl)ccc3CC[C@@H]2O)[nH]c(C)c1C(C)=O | 41.1% (inactive) |
| COc1cc2nc(Nc3ccc(F)cc3)nc(N)c2cc1OC | 94.7% (inactive) |
| c1ccc2c(c1)nc(-n1ccnc1)c1nc3ccccc3n12 | 82.7% (inactive) |
| COC(=O)/C(=C\c1ccc(OC)cc1)C(=O)N1c2ccccc2Sc2ccccc21 | 24% (inactive) |
| CN1CCN(c2ccc(Nc3ncc(Cl)c(NC[C@@H]4CCCO4)n3)cc2)CC1 | 24.3% (inactive) |
| O=C(NC1CCOCC1)c1ccc2c(c1)CN(c1ncc(Cc3cccc(-n4cccn4)c3)s1)CC2 | 79.3% (inactive) |
| [2H]c1nc(Nc2ncc(F)c(-c3cc(F)c4nc(C)n(C(C)C)c4c3)n2)c([2H])c([2H])c1CN1CCN(C([2H])([2H])C([2H])([2H])[2H])CC1 | 39.8% (inactive) |
| COc1ccc(C2CC(c3cnccn3)=NN2)cc1OC (stereo not drawn) | 107% (inactive) |

What follows are compounds tested on HT29 colon in the same assay as above. Details: 10 µM unless noted.

| SMILES | growth |
| --- | --- |
| CC(c1ccc(-n2cccn2)cc1)c1cnc(N2CCc3ccc(C(N)=O)cc3C2)s1 (stereo not drawn) | 81.3% (inactive) |
| COc1cc2c(cc1OC)-c1ccc3cc4c(cc3c1N(CCCN1CCCCC1)C2)OCO4 | 25.4% (inactive) |
| C[C@@H](C[C@H](CCOCc1cccnc1)c1ccccc1)c1cc2ccccc2o1 | 78.1% (inactive) |
| N#Cc1c(N)n2c(nc1=Nc1ccc([N+](=O)[O-])cc1)sc1cc(Cl)ccc12 | 99.2% (inactive) |
| C=C1C(=O)O[C@H]2[C@H]1CC/C(C(=O)NCCCCCCCCNC(=O)/C1=C/CC[C@@]3(C)O[C@H]3[C@H]3OC(=O)C(=C)[C@@H]3CC1)=C\CC[C@@]1(C)O[C@@H]21 | 82.5% (inactive) |
| O=C(NCCOCCOCCOCCNC(=O)c1cc2c(o1)C(=O)c1ccccc1C2=O)NC12CC3CC(CC(C3)C1)C2 | 1.21% (active) |
| CCOc1ccc2nc(-c3cccc(OCC(=O)NC(C)C)c3)nc(Nc3ccc(-c4cn[nH]c4)cc3)c2c1 | -27.6% (active) |
| CSc1ncc(C)c(Nc2ccc(Cl)cc2)n1 | 96.4% (inactive) |
| O=C1CCC(N2C(=O)c3cccc(NCCCC4CCN(CCNC(=O)c5cc6c(o5)C(=O)c5ccccc5C6=O)CC4)c3C2=O)C(=O)N1 (stereo not drawn) | 1.94% (active) |
| CCOC(=O)C1C(=O)C=C(c2cnccn2)CC1c1ccc(OC)c(OC)c1 (stereo not drawn) | 93.1% (inactive) |
| OC(CBr)c1ccnc2ccccc12 (stereo not drawn) | 85.1% (inactive) |
| O=C1N(c2ccccc2)C(=S)N[C@]12[C@H](c1ccccc1)C1CCCN1[C@]21C(=O)NC2C=CC(Cl)=C[C@H]21 (stereo partly drawn) | 82.6% (inactive) |
| CC(C)n1nc(C#Cc2cccc(O)c2)c2c(N)ncnc21 | -17.7% (active) |
| COc1cc2c(=O)n(CCCn3ccnc3)c3c4cc5c(cc4ccc3c2cc1OC)OCO5 | -24% (active) |
| O=C(/C=C/C12c3ccccc3C(c3ccccc31)C1C(=O)N(c3ccccc3)C(=O)C12)c1ccccc1 (stereo not drawn) | 15.1% (inactive) |
| O=C(CC12CC3CC(CC(C3)C1)C2)NCCOCCOCCOCCNC(=O)c1cc2c(o1)C(=O)c1ccccc1C2=O | 1.17% (active) |
| O=C1Nc2ccccc2/C1=N/N=C/c1ccc(OC2OC(CO)C(O)C(O)C2O)cc1 (stereo not drawn) | 103% (inactive) |
| CC(=[N-])N1CCC[C@@H](Nc2c3ccccc3nc3ccccc23)C1.[Cl][Pt].[NH-]CCC[NH-] | 1.38% (active) |
| O=C1Nc2ccccc2/C1=N/N=C/c1c[nH]c2ccccc12 | 80.8% (inactive) |
| CNC1(C#N)CCN(Cc2ccccc2)CC1 | 102% (inactive) |

| SMILES | growth |
| --- | --- |
| COc1cc2c(cc1OC)-c1ccc3cc4c(cc3c1N(CCCn1ccnc1)C2)OCO4 | 27.6% (inactive) |
| NC(=O)c1c(NC(=O)c2ccccn2)sc2c1CCC(=O)C2 | 68% (inactive) |
| NC(N)=N/N=C/c1ccc(Br)cc1 | 9.57% (active) |
| CCNCCNc1cc(C2CCCC2)c(C#N)c2nc3ccccc3n12 | -9.9% (active) |
| CS(=O)(=O)c1ccc(-c2[nH]c3ccc(F)cc3c2/C=N/O)cc1 | 93.7% (inactive) |
| N=C(N)c1ccc(-c2ccc(-c3ccc(Cl)cc3Cl)o2)cc1 | -71.1% (active) |
| CC(=O)C(C(C)=O)c1nc2sc3cc(Cl)ccc3n2c(=N)c1C#N | 92.4% (inactive) |
| Cc1ccc(/C=C(\C#N)n2nnc3cc(Cl)c(Cl)cc32)cc1 | 12.3% (inactive) |
| O=S(=O)(NCCNc1cc(-c2c(-c3cccc(O)c3)nc3sccn23)ccn1)c1ccc(Br)cc1 | 51% (inactive) |
| COc1ccc(/C(C)=N/NS(=O)(=O)c2ccc(C)cc2)cc1OC | 109% (inactive) |
| C=C(Cl)COC(=O)C(C)(C)O | 92.8% (inactive) |
| CCc1c(C(=O)N[C@@H]2c3cc(Cl)ccc3CC[C@@H]2O)[nH]c(C)c1C(C)=O | 66.9% (inactive) |
| COc1cc2nc(Nc3ccc(F)cc3)nc(N)c2cc1OC | 81% (inactive) |
| c1ccc2c(c1)nc(-n1ccnc1)c1nc3ccccc3n12 | 74% (inactive) |
| COC(=O)/C(=C\c1ccc(OC)cc1)C(=O)N1c2ccccc2Sc2ccccc21 | 15.3% (inactive) |
| CN1CCN(c2ccc(Nc3ncc(Cl)c(NC[C@@H]4CCCO4)n3)cc2)CC1 | 16% (inactive) |
| O=C(NC1CCOCC1)c1ccc2c(c1)CN(c1ncc(Cc3cccc(-n4cccn4)c3)s1)CC2 | 72.8% (inactive) |
| [2H]c1nc(Nc2ncc(F)c(-c3cc(F)c4nc(C)n(C(C)C)c4c3)n2)c([2H])c([2H])c1CN1CCN(C([2H])([2H])C([2H])([2H])[2H])CC1 | 34.6% (inactive) |
| COc1ccc(C2CC(c3cnccn3)=NN2)cc1OC (stereo not drawn) | 84.9% (inactive) |
